# Data: the supplement of paper PMC3545927
# The other results are listed elsewhere or left out. The hit rate among all sequences tested is not known here.
# Target: furin, P09958
# Assay: furin cleavage Z-score vs untreated control; higher = more cleavage, active = 3.5 or more, inactive = 1 or less, 8 variable residues between constant flanks
# Procedure, shortened: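 Purified furin digested bead-held 8-mer peptide–cDNA fusions at 1:10 enzyme:substrate in 0.01 ml of 50 mM HEPES pH 7.5 with CaCl2 and NaCl for 7.5, 15 or 30 min. The cleavage Z-score compares sequencing counts of released DNA with furin-free reactions on a log scale, with lowess adjustment and median absolute deviation scaling.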
# Sequence of furin, P09958 (P09958 whole entry): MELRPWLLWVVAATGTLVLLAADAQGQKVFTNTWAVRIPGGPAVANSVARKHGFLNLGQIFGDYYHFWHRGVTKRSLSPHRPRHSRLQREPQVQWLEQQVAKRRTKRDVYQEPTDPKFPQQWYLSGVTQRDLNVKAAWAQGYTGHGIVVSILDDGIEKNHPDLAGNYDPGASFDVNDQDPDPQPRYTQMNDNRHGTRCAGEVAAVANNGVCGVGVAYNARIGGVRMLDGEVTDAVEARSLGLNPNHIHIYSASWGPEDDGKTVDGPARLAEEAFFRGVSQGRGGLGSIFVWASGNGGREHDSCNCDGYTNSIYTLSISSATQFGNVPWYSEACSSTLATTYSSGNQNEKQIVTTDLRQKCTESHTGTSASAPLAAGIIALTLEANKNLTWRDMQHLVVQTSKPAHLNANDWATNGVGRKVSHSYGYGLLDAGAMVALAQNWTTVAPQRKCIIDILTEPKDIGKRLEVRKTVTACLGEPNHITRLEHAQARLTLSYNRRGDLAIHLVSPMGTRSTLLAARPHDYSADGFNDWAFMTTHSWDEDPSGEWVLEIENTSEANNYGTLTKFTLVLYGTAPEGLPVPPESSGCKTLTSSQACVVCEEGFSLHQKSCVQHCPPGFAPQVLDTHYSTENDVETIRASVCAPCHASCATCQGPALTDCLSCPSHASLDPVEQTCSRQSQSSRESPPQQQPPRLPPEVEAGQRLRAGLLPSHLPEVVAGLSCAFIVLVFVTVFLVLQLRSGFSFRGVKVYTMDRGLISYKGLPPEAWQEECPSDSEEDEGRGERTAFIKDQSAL
Sequence,furin cleavage Z-score (7.5 min),furin cleavage Z-score (15 min),furin cleavage Z-score (30 min)
CAEPPVVHGCAGNASASA [HC1314],0.438 (inactive),1.71,-0.723 (inactive)
CARHRRATGAAGNASASA [FS-2944],6.7 (active),5.37 (active),4.1 (active)
CARDRRAAGSAGNASASA [FS-1946],6.35 (active),7.75 (active),5.91 (active)
CARHLRSAGSAGNASASA [FS-1896],1.18,-0.11 (inactive),2.17
CATTPCRGSWAGNASASA [HC70],-0.828 (inactive),-1.44 (inactive),-0.599 (inactive)
CAEGERGFFYAGNASASA [EK6],-2.12 (inactive),-0.423 (inactive),-2.28 (inactive)
CAEMSRTRRYAGNASASA [FS-1319],5.42 (active),8.78 (active),8.64 (active)
CADGAGKRVYAGNASASA [HC1558],1.53,1.27,0.404 (inactive)
CASGHRTRRYAGNASASA [FS-192],7 (active),8.02 (active),8.16 (active)
CATSQTLLFNAGNASASA [HC1062],0.00122 (inactive),-0.692 (inactive),-0.503 (inactive)
CARLKRDRSAAGNASASA [FS-2220],6.33 (active),8.55 (active),8.68 (active)
CAVRKRQVSLAGNASASA [FS-3141],-1.04 (inactive),-0.0874 (inactive),0.617 (inactive)
CAVLKRDVDIAGNASASA [FS-1815],1.04,-1.55 (inactive),0.353 (inactive)
CARLKRDLATAGNASASA [FS-2043],9.22 (active),11.3 (active),9.07 (active)
CARLKRLFLAAGNASASA [FS-2991],0.382 (inactive),-1.83 (inactive),-1.56 (inactive)
CAVRKRDLQTAGNASASA [FS-3140],2.53,5.9 (active),5.02 (active)
CARLKRDPGIAGNASASA [FS-2350],3.26,4.16 (active),3.42
CAVRKRSPWLAGNASASA [FS-3142],-1.29 (inactive),0.44 (inactive),1.17
CARLKPTLHGAGNASASA [HC967],-0.75 (inactive),-0.713 (inactive),0.566 (inactive)
CAKTPCSAHLAGNASASA [HC2474],-0.289 (inactive),-0.529 (inactive),-1.11 (inactive)
CAMEWCSQHLAGNASASA [HC1708],0.411 (inactive),0.726 (inactive),0.812 (inactive)
CAEDVVCCSMAGNASASA [HC1368],-0.171 (inactive),0.686 (inactive),0.101 (inactive)
CATTQCSGSWAGNASASA [HC1882],-0.496 (inactive),-1.36 (inactive),-0.763 (inactive)

Sequence,furin cleavage Z-score (7.5 min),furin cleavage Z-score (15 min),furin cleavage Z-score (30 min)
CAFRVGLHEYAGNASASA [HC1234],-0.864 (inactive),-0.389 (inactive),-0.313 (inactive)
CAEVPCHRPPAGNASASA [HC2419],-0.0603 (inactive),1.24,-0.795 (inactive)
CAEACSLTPPAGNASASA [HC1414],0.244 (inactive),-0.208 (inactive),-0.022 (inactive)
CARRRRSMDPAGNASASA [FS-3067],8 (active),9.64 (active),7.14 (active)
CARRRRQLDPAGNASASA [FS-2598],8.96 (active),10.1 (active),7.56 (active)
CARRTRSRSPAGNASASA [FS-2521],2.04,2.53,4.49 (active)
CARRRRELDPAGNASASA [FS-2076],11.6 (active),10.7 (active),8.52 (active)
CARRRRQEEKAGNASASA [FS-2794],-0.167 (inactive),1.69,-1.54 (inactive)
CARRTRFISLAGNASASA [FS-2601],-0.682 (inactive),1.63,1.87
CARRTRSFSWAGNASASA [FS-1790],0.729 (inactive),1.95,2.68
CALAAGVGIYAGNASASA [HC1660],0.247 (inactive),-0.366 (inactive),0.0629 (inactive)
CAVGWPAPQGAGNASASA [HC715],0.307 (inactive),1.62,0.189 (inactive)
CAECPCHRPSAGNASASA [HC2340],0.0178 (inactive),-0.268 (inactive),-1.23 (inactive)
CATVDFSLDPAGNASASA [HC891],-0.614 (inactive),-1.09 (inactive),-1.01 (inactive)
CARRTRDLDPAGNASASA [FS-2520],8.58 (active),8.71 (active),7.24 (active)
CARATRFWDPAGNASASA [FS-2650],-0.242 (inactive),-0.738 (inactive),0.257 (inactive)
CARRRRELEPAGNASASA [FS-1867],10.9 (active),11 (active),7.47 (active)
CAPSWGPTDPAGNASASA [HC213],-0.72 (inactive),-1.18 (inactive),1.35
CAWGNRFKKLAGNASASA [FS-315],-1.19 (inactive),0.33 (inactive),-1.11 (inactive)
CAWGSRFKKLAGNASASA [FS-317],0.17 (inactive),-0.284 (inactive),0.58 (inactive)
CALGPRFKRLAGNASASA [FS-269],9.05 (active),10.1 (active),9.85 (active)
CAWGPRFKRLAGNASASA [FS-209],6.86 (active),8.43 (active),8.5 (active)
